The text below walks through data of PMC7862700, “An all-to-all approach to the identification of sequence-specific readers for epigenetic DNA modifications on cytosine”.

Common to all, as to test: DAPPL (digital affinity profiling via proximity ligation, sequencing); 10 mM Tris-HCl pH 7.5, 50 mM NaCl, 1 mM DTT, 4% glycerol, room temperature, 30 min; GST-TFs on glutathione beads, 16-mer random dsDNA library, 0.1% formaldehyde crosslink after washing; high values mean tight binding
One assay addresses T1, FEV (Homo sapiens, UniProt Q99581 1-238).
T1 sequence: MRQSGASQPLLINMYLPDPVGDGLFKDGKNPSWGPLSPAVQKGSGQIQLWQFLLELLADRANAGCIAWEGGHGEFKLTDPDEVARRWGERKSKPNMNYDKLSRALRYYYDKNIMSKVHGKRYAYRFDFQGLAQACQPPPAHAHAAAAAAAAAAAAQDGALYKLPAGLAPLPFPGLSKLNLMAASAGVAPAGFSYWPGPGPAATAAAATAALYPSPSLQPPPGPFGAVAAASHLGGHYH
The note with it: protein: recombinant; tags: N-terminal GST; dsDNA, one strand shown. The essentials: (§1)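 Binding signal is each hexamer's read frequency for a factor divided by its frequency in the tag-only sample. The factors were GST-fused human transcription factors from yeast, captured on glutathione beads, DNA-barcoded and pooled with that sample. Pools were incubated with 200 nmole of a random double-stranded 16-mer DNA library in Tris/NaCl/DTT/glycerol buffer at room temperature for 30 min, then washed, crosslinked with 0.1% formaldehyde, proximity-ligated with BsaI/T4 ligase (1 h, 37 °C), PCR-amplified and sequenced on an Illumina NextSeq500.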

A further assay addresses ETV5 (Homo sapiens, UniProt P41161 1-510). The note with it: protein: recombinant; tags: N-terminal GST; dsDNA, one strand shown. The essentials:
as §1

For another assay, the target named is HSF1 (Homo sapiens, UniProt Q00613 1-529). The note with it: protein: recombinant; tags: N-terminal GST; chain copies: 3; dsDNA, one strand shown. Summed up: as §1
Chain of HSF1 (Q00613 whole entry): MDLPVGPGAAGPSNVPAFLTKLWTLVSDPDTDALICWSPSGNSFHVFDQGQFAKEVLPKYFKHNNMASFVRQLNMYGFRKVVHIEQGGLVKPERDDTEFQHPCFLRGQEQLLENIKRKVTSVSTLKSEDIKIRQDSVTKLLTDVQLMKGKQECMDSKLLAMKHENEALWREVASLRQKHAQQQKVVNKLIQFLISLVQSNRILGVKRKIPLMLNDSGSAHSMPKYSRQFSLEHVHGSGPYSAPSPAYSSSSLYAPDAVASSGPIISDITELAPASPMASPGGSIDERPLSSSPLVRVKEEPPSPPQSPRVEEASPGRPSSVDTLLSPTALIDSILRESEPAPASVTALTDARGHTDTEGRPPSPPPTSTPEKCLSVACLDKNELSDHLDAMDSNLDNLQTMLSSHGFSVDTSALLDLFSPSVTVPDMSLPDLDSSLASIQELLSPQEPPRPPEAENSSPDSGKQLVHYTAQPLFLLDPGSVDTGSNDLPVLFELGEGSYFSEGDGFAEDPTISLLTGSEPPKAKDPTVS
Another assay concerns the target T2, SPIC (Homo sapiens, UniProt Q8N5J4 1-248).
T2 sequence: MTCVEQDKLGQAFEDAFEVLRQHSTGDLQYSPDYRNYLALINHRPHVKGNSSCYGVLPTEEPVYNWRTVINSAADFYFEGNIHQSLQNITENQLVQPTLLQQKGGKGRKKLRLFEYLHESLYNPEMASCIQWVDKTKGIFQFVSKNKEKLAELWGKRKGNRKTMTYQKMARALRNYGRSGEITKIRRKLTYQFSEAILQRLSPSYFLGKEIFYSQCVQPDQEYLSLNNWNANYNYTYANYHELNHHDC
The note with it: protein: recombinant; tags: N-terminal GST; dsDNA, one strand shown. Summed up: as §1

The target of a further assay is ELF4 (Homo sapiens, UniProt Q99607 1-663). Particulars: protein: recombinant; tags: N-terminal GST; dsDNA, one strand shown. Summed up: as §1
Chain of ELF4 (Q99607 whole entry): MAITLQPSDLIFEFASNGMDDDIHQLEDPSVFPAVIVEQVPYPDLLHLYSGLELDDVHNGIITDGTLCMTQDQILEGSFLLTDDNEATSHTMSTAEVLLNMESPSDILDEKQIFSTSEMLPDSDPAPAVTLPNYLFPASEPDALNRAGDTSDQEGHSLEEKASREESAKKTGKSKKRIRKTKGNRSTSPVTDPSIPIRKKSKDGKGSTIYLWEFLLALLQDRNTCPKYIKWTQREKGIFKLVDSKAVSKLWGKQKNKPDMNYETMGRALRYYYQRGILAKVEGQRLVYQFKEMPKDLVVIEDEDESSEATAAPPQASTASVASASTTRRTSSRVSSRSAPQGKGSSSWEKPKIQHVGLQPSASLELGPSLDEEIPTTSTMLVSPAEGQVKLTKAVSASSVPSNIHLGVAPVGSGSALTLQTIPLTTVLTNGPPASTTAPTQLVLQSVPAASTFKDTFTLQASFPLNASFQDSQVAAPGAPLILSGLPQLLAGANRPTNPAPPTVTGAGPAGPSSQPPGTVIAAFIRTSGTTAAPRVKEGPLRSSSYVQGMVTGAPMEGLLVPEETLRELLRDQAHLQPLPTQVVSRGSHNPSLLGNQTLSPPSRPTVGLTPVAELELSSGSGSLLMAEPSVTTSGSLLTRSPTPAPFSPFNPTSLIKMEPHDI
In the next assay the target is T3, ELK4 (Homo sapiens, UniProt P28324-2 1-405).
T3 sequence: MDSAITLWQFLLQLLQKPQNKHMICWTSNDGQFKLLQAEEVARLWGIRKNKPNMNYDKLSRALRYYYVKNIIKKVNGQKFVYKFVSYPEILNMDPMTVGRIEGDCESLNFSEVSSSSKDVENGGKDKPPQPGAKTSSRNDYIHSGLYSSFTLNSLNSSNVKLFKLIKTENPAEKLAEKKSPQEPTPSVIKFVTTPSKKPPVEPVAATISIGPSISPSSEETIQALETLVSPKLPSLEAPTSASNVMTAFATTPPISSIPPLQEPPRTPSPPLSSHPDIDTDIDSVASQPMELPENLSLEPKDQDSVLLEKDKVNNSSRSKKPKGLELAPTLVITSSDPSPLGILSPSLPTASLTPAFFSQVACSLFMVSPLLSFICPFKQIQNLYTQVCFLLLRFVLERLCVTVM
Particulars: protein: recombinant; tags: N-terminal GST; dsDNA, one strand shown. The essentials:
as §1

In a further assay the target is T4, ETV2 (Homo sapiens, UniProt O00321 1-342).
T4 sequence: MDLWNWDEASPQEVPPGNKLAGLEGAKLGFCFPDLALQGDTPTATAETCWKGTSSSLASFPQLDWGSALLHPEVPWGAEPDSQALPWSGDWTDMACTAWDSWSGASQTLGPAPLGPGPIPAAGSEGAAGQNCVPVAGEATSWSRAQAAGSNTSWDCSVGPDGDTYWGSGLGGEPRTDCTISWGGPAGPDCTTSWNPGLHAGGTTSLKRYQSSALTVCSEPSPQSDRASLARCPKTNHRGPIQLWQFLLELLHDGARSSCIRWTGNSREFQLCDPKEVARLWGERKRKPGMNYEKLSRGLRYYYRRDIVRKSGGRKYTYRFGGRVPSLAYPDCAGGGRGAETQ
Particulars: protein: recombinant; tags: N-terminal GST; dsDNA, one strand shown. The essentials:
as §1

The target in a further assay is T5, ELF3 (Homo sapiens, UniProt P78545 1-371).
T5 sequence: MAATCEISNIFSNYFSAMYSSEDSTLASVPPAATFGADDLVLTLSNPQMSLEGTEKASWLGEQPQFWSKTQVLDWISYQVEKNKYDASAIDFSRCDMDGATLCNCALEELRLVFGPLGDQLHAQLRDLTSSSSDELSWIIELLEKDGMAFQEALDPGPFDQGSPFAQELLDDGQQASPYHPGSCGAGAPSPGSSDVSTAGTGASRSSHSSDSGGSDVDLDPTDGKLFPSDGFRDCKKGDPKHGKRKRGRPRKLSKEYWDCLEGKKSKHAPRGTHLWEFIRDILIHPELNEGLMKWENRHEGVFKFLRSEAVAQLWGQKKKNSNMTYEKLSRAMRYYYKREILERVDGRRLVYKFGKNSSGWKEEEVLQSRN
The note with it: protein: recombinant; tags: N-terminal GST; dsDNA, one strand shown. The essentials:
as §1

The target in a further assay is CRX (Homo sapiens, UniProt O43186 1-299). Particulars: protein: recombinant; tags: N-terminal GST; dsDNA, one strand shown. The essentials:
as §1

The target in another assay is ETV1 (Homo sapiens, UniProt P50549 1-477). Particulars: protein: recombinant; tags: N-terminal GST; dsDNA, one strand shown. The essentials: as §1
Chain of ETV1 (P50549 whole entry): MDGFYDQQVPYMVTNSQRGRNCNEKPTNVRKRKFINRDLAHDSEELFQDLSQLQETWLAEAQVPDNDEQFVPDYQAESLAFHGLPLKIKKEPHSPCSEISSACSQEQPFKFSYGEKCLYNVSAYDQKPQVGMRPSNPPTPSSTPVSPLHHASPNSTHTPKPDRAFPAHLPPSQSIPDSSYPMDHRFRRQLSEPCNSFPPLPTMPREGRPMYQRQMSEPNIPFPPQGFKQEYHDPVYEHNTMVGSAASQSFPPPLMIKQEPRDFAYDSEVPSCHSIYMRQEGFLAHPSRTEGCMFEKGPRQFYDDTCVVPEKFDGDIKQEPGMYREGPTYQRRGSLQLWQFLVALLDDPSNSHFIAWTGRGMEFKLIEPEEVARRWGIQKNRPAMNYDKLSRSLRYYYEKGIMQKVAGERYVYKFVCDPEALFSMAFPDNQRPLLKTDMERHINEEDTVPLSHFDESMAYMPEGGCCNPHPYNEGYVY
For the next assay, the target named is T6, ERF (Homo sapiens, UniProt P50548 1-548).
T6 sequence: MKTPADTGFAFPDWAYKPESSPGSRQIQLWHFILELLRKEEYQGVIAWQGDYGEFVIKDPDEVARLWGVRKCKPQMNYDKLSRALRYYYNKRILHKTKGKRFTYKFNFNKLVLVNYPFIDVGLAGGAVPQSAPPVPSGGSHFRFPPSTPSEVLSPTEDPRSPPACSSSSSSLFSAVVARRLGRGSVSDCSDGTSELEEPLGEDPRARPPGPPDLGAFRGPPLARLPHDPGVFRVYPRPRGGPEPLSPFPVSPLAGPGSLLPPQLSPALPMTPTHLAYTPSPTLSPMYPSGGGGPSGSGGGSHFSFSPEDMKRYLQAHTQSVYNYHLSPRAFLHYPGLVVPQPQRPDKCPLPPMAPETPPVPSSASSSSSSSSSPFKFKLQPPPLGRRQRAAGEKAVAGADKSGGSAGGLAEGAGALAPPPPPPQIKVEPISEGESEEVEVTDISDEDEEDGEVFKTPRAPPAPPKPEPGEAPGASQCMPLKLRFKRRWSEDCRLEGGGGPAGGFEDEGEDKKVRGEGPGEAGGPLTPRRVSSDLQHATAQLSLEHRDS
Particulars: protein: recombinant; tags: N-terminal GST; dsDNA, one strand shown. Summed up:
as §1

The next assay deals with T7, ETV3L (Homo sapiens, UniProt Q6ZN32 1-361).
T7 sequence: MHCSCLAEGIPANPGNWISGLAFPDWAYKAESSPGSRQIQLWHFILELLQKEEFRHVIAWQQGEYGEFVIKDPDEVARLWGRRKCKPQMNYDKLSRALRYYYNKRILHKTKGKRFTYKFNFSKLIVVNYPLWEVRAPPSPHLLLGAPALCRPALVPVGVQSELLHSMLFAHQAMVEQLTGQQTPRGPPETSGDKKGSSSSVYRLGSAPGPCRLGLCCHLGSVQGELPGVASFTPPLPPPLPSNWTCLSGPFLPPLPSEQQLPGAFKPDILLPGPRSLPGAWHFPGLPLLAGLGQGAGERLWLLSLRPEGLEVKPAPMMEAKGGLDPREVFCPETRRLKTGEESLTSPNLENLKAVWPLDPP
The note with it: protein: recombinant; tags: N-terminal GST; dsDNA, one strand shown. Summed up: as §1

Another assay concerns the target T8, ETS2 (Homo sapiens, UniProt P15036 1-469).
T8 sequence: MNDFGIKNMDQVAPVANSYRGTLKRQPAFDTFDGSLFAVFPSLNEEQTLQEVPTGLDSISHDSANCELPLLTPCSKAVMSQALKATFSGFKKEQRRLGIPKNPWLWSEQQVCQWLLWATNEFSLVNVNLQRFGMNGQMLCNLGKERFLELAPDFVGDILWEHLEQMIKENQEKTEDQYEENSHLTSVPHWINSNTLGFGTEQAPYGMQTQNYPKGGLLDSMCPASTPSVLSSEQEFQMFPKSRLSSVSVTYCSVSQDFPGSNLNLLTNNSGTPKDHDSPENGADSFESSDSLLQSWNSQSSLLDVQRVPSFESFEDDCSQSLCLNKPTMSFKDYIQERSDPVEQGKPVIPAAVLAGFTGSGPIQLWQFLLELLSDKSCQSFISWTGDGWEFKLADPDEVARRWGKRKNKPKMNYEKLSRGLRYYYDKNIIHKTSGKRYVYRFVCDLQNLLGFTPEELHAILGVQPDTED
Particulars: protein: recombinant; tags: N-terminal GST; dsDNA, one strand shown. Summed up: as §1

The next assay addresses T9, SPDEF (Homo sapiens, UniProt O95238 1-335).
T9 sequence: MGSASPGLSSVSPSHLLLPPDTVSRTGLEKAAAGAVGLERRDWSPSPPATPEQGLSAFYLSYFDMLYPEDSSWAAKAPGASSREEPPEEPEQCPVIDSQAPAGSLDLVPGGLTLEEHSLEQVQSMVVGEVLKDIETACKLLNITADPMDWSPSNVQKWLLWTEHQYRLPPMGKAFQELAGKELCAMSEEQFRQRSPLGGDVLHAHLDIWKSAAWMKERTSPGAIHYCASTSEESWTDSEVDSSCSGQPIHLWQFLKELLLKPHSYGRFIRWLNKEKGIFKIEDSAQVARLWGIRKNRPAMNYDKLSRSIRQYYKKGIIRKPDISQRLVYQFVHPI
The note with it: protein: recombinant; tags: N-terminal GST; dsDNA, one strand shown. The essentials: as §1

A further assay has as its target T10, ETV7 (Homo sapiens, UniProt Q9Y603 1-341).
T10 sequence: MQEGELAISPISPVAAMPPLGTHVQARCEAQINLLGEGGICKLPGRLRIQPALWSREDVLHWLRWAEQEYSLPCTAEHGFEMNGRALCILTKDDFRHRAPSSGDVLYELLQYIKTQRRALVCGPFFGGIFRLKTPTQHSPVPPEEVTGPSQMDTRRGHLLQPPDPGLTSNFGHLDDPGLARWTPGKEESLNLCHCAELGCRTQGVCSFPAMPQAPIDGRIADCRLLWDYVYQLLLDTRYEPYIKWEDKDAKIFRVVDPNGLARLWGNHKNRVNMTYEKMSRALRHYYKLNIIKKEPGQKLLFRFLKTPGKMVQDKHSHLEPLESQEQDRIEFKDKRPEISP
Particulars: protein: recombinant; tags: N-terminal GST; dsDNA, one strand shown. Summed up: as §1

In another assay the target is T11, ELF5 (Homo sapiens, UniProt Q9UKW6-2 1-255).
T11 sequence: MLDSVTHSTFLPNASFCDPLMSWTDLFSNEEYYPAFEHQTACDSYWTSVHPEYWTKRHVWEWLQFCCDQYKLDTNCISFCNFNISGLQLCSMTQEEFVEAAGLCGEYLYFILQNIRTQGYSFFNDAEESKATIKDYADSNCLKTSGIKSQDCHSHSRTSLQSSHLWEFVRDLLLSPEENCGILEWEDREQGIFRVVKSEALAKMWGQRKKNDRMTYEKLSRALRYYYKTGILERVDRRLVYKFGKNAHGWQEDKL
Particulars: protein: recombinant; tags: N-terminal GST; dsDNA, one strand shown. The essentials: as §1

In a further assay the target is T12, ETV3 (Homo sapiens, UniProt P41162-2 1-143).
T12 sequence: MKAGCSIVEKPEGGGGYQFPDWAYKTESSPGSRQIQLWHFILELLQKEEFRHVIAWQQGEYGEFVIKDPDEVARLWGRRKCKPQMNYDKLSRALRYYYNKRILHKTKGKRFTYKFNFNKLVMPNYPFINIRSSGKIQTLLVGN
Particulars: protein: recombinant; tags: N-terminal GST; dsDNA, one strand shown. The essentials: as §1

The target of another assay is ETV6 (Homo sapiens, UniProt P41212 1-452). The note with it: protein: recombinant; tags: N-terminal GST; dsDNA, one strand shown. The essentials: as §1
Chain of ETV6 (P41212 whole entry): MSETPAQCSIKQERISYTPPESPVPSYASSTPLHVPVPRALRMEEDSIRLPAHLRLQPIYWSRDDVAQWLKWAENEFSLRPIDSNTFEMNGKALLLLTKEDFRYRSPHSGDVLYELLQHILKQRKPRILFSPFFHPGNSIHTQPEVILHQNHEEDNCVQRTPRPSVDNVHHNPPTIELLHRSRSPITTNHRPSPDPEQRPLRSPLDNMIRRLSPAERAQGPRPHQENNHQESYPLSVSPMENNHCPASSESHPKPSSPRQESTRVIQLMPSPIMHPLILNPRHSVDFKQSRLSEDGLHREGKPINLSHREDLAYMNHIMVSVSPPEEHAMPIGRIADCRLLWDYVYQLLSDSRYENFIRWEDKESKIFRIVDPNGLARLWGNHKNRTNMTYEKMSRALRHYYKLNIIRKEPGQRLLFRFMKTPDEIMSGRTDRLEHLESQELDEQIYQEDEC

Chain of CRX (O43186 whole entry): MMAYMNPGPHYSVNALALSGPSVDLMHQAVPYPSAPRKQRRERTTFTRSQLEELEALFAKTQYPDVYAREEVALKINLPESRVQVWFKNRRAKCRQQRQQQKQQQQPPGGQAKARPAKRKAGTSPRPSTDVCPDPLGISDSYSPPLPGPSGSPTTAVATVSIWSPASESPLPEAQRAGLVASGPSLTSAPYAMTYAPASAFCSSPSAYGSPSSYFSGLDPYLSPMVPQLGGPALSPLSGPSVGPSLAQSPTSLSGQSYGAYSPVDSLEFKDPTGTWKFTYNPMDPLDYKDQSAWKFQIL
Chain of ETV5 (P41161 whole entry): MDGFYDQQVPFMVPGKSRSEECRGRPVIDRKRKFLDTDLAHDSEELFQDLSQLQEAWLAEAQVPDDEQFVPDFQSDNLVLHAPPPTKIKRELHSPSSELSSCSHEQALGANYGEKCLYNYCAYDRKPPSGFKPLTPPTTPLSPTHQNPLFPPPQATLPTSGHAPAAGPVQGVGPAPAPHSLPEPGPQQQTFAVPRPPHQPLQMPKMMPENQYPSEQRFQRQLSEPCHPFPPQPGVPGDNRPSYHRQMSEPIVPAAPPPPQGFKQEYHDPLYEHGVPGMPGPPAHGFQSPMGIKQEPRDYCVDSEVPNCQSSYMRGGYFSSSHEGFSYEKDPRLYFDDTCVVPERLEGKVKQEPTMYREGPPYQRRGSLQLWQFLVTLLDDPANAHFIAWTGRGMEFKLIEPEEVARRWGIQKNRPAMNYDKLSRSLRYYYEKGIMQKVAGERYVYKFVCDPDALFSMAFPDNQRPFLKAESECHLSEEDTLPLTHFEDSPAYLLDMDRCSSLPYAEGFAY

Consider TCATAT, for which the binding signal in the assay with FEV was 1.24 fold enrichment (6-mer frequency, TF over GST control); with ETV5 it was 1.23 fold enrichment (6-mer frequency, TF over GST control); in the assay with HSF1 it was 1.15 fold enrichment (6-mer frequency, TF over GST control); with SPIC, 1.13 fold enrichment (6-mer frequency, TF over GST control); with ELF4 it was 1.28 fold enrichment (6-mer frequency, TF over GST control); in the assay with ELK4, 1.23 fold enrichment (6-mer frequency, TF over GST control). Besides, the binding signal with ETV2 was 1.29 fold enrichment (6-mer frequency, TF over GST control); with ELF3, 1.23 fold enrichment (6-mer frequency, TF over GST control); with CRX it was 1.22 fold enrichment (6-mer frequency, TF over GST control); with ETV1, 1.35 fold enrichment (6-mer frequency, TF over GST control); with ERF, 1.22 fold enrichment (6-mer frequency, TF over GST control); in the assay with ETV3L, 1.3 fold enrichment (6-mer frequency, TF over GST control). For the same sequence, the binding signal in the assay with ETS2 is 1.27 fold enrichment (6-mer frequency, TF over GST control); with SPDEF it was 1.23 fold enrichment (6-mer frequency, TF over GST control); with ETV7, 1.05 fold enrichment (6-mer frequency, TF over GST control); with ELF5, 1.19 fold enrichment (6-mer frequency, TF over GST control); with ETV3, 1.26 fold enrichment (6-mer frequency, TF over GST control); with ETV6, 1.24 fold enrichment (6-mer frequency, TF over GST control).
